Luciferase inh: blocks purified firefly luciferase enzyme activity | actives 2.5% (n = 76,000) | Potency, µM (highest dose often 115 µM), hits mostly inhibitors | purified P. pyralis luciferase, luminescence, biochemical; note: nearly all actives have a fitted effect of over 65% in size
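Cell-free enzyme assay, 10nM P. pyralis luciferase, luciferin and ATP each at 10uM. Inhibition profiled over a 6-point titration, read as luminescence.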
hNpr1 antagonist: human Npr1 receptor antagonism; P16066; HEK293 hNpr1 GloSensor cGMP, ANP-stimulated luminescence; Potency, µM (highest dose often 46.3 µM), inactives show at the highest dose activity change, negative = inhibition, hits mostly inhibitors; actives 1.6% (n = 76,000); calls by dose curve; note: nearly all actives have a fitted effect of over 60% in size
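HEK293 cells stably expressing human Npr1 and cGMP GloSensor pGS-40F, loaded 2 h with 2% GloSensor reagent, given compound 30 min at room temperature. Luminescence read before and 20 min after 0.1 nM hNppA.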
HEK293 tox: kills HEK 293 cells. Potency, µM (doses to about 115 µM), inactives show at the top dose activity change, negative = cytotoxicity, hits mostly inhibitors. actives 6.6% (n = 94,000). HEK 293 viability, ATP luminescence (CellTiter-Glo), 48-72 h. AID 1345083; note: nearly all actives have a fitted effect of over 60% in size
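HEK 293 cells at 250 cells/well were exposed to compounds by pintool transfer for 48 or 72 hr at 37 degree Celsius, 5% CO2. Viability was read as ATP-coupled luminescence with CellTiter-Glo after 10 min at room temperature.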
NIH3T3 tox: NIH 3T3 cell cytotoxicity. NIH 3T3 viability, CellTiter-Glo ATP luminescence, 48-72 h. Potency, µM (series often up to 96.7 µM), for inactives: top-dose activity change, negative = cytotoxicity, most hits filed as inhibitors. actives 4.3% (n = 94,000); note: nearly all actives have a fitted effect of over 55% in size
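NIH 3T3 cells at 400 cells/well received 23 nL of compound by pintool and were incubated 48 or 72 h at 37 °C. Viability was read as ATP-coupled CellTiter-Glo luminescence.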
* = called active by the depositor; [ ] = remark or other dose. Hits are enriched below; roughly 11% of the tested compounds scored in any of these assays. Unless noted, calls come from the whole dose curve; as a rule, active = well fitted curve in the direction sought with a large enough effect; inconclusive = small, poorly fitted or top-dose-only effect, or another doubt; inactive = no such curve, though single readings can be large; an effect the other way counts as inactive or inconclusive. % is set by controls: 0 for no effect and ±100 for the full control effect; potency is the fitted concentration of half-maximal effect.

Screening COC(=O)c1ccc2nc(C[C@@H]3C[C@@H](C(C)C)[C@H](CNCc4ccc(OC)cc4O)C=C3C)[nH]c2c1 returned Luciferase inh inactive, hNpr1 antagonist -20%, HEK293 tox 20µM* and NIH3T3 tox 25µM*.
Screening O=C(c1nnc(CNC2CCOCC2)n1-c1ccccc1)N1CCC[C@@H]1C(c1ccccc1)c1ccccc1 returned Luciferase inh inactive, hNpr1 antagonist -1%, HEK293 tox -22% and NIH3T3 tox inconclusive.
Screening COc1ccccc1Nc1ccnc(N2CCC(N[S+](=O)([O-])c3ccc(C)cc3)CC2)n1 returned HEK293 tox 32µM* and NIH3T3 tox inconclusive.
Cc1noc(C)c1-c1ccc2c(n1)CN(Cc1ccc(C(F)(F)F)cc1)C(=O)CO2 was read as Luciferase inh inactive, hNpr1 antagonist -24%[70.6 µM], HEK293 tox inconclusive and NIH3T3 tox inconclusive.
COc1ccc(-c2cc(C[C@H]3CNCC[C@H]3CC(=O)N(C)Cc3ccccc3)no2)cc1 was read as Luciferase inh inactive, hNpr1 antagonist -22%[70.6 µM], HEK293 tox 32µM* and NIH3T3 tox 35µM*.
Screening Cc1nc(-c2ccccc2OC2CN(C(=O)c3cccc4[nH]ccc34)C2)no1 returned Luciferase inh inactive, hNpr1 antagonist -22%, HEK293 tox inconclusive and NIH3T3 tox inconclusive.
COc1cc(CNCCC(C)C)ccc1OCC(O)CN1CCSCC1 (stereo not drawn) was read as Luciferase inh inactive, hNpr1 antagonist -1%, HEK293 tox -28% and NIH3T3 tox inconclusive.
COC1CCN(CC2CCCCCN2C(=O)Nc2ccc3c(c2)OCCO3)CC1 (stereo not drawn) was read as Luciferase inh 18µM*, hNpr1 antagonist 0%, HEK293 tox 2% and NIH3T3 tox -3%.
For O=C(C1CC1)N1CCN(c2nccc(Nc3ccccc3F)n2)CC1 the results were HEK293 tox 63µM* and NIH3T3 tox inconclusive.
Screening OC(c1nc(Nc2ccc(Cl)cc2)n[nH]1)C1CC1 (stereo not drawn) returned Luciferase inh 22µM*, hNpr1 antagonist -23%[70.6 µM], HEK293 tox inconclusive and NIH3T3 tox inconclusive.
For CC1=C[C@@H](CC#N)[C@H](C(C)C)C[C@H]1CC(=O)NCc1ccc(F)cc1 the results were Luciferase inh inactive, hNpr1 antagonist 1%[70.6 µM], HEK293 tox 89µM* and NIH3T3 tox inconclusive.
Screening COc1ccccc1-c1cccc(CN2CCC(NC(=O)c3ccccc3Cl)CC2)c1 returned HEK293 tox 79µM* and NIH3T3 tox inconclusive.
Screening Cc1nn2c(c1-c1ccccc1-c1ccccc1)N(C(=O)c1ccnn1C)CCC2 returned Luciferase inh inactive, hNpr1 antagonist -1%[70.6 µM], HEK293 tox -21%[172 µM] and NIH3T3 tox inconclusive.
O=C(CCc1ccc(-c2ccc(Cl)cc2)[nH]1)N1CC[C@H](CO)[C@H](O)C1 was read as Luciferase inh inconclusive, hNpr1 antagonist -15%, HEK293 tox inconclusive and NIH3T3 tox inconclusive.
`COCCNC(=O)c1nc(-c2ccc(Cl)cc2)c2ccccn12` gave Luciferase inh inactive, hNpr1 antagonist -1%[70.6 µM], HEK293 tox inconclusive and NIH3T3 tox 79µM*.
For COc1cccc(NC(=O)Cc2c[nH]c3ncc(-c4ccccc4C)cc23)c1 the results were Luciferase inh inactive, hNpr1 antagonist inconclusive, HEK293 tox 71µM* and NIH3T3 tox inconclusive.
For CC(C)(C)c1nc(C(=O)NCc2cccnc2)n2ccncc12 the results were HEK293 tox -7% and NIH3T3 tox -24%.
O=C1CC(c2ccccc2)N(CC2CCCCC2)CCCCCCN1 (stereo not drawn) was read as Luciferase inh inactive, hNpr1 antagonist 0%, HEK293 tox -27% and NIH3T3 tox -19%.
`CC(C)c1nc2c(c(-c3ccc(Cl)cc3)n1)CN(C(=O)C(C)(C)C)CC2` gave HEK293 tox 40µM* and NIH3T3 tox inconclusive.
Screening O=C(Nc1ccc(Cl)cc1)C1=NO[C@@H]2CN(c3ccccn3)C[C@H]12 returned Luciferase inh inactive, hNpr1 antagonist 3%[70.6 µM], HEK293 tox inconclusive and NIH3T3 tox -20%[138 µM].
For O=C(Cc1ccsc1)Nc1cnc(-c2ccccc2)nc1 the results were Luciferase inh 5µM*, hNpr1 antagonist inconclusive, HEK293 tox inconclusive and NIH3T3 tox inconclusive.
For CCc1nn(-c2ccc(OC)cc2)c(Oc2ccccc2F)c1CCC(=O)N1CCSCC1 the results were Luciferase inh inactive, hNpr1 antagonist -10%, HEK293 tox 32µM* and NIH3T3 tox 45µM*.
For COc1ccccc1NC(=O)c1cc2c(N3CCSCC3)nc(C)cn2n1 the results were Luciferase inh inactive, hNpr1 antagonist 2%, HEK293 tox 50µM* and NIH3T3 tox -10%.
COc1ccccc1C(=O)N1CCCn2nc(C)c(-c3ccnn3C(C)C)c21 was read as Luciferase inh inactive, hNpr1 antagonist -3%[70.6 µM], HEK293 tox -22%[172 µM] and NIH3T3 tox inconclusive.
`c1ccc(Nc2cc3c(cn2)CN(Cc2cnc[nH]2)CCN3)cc1` gave Luciferase inh inconclusive, hNpr1 antagonist -2%[70.6 µM], HEK293 tox inconclusive and NIH3T3 tox inconclusive.
For O=C(CSc1ccc(Cl)cc1)N[C@H]1CCOC[C@H]1C1CCOCC1 the results were Luciferase inh inactive, hNpr1 antagonist 5%, HEK293 tox -2% and NIH3T3 tox 2%.
For Cc1nn(C(=O)CCCC(=O)N2CCC(CCOc3ccccc3)C2)c2ccccc12 (stereo not drawn) the results were Luciferase inh inactive, hNpr1 antagonist -2%, HEK293 tox inconclusive and NIH3T3 tox inconclusive.
For Cc1ccc(NC(=O)N2CCC(CCNC(=O)C(C)C)CC2)cc1 the results were Luciferase inh inconclusive, hNpr1 antagonist 3%, HEK293 tox 10% and NIH3T3 tox inactive.
`CC1(C(=O)NCCN2CCOCC2)CCc2cnc(NCc3ccccc3)nc21` (stereo not drawn) gave Luciferase inh inactive, hNpr1 antagonist -2%[70.6 µM], HEK293 tox -25%[172 µM] and NIH3T3 tox inconclusive.
For Cc1ccccc1C(=O)N1CCC(N2CCCNC2=O)CC1 the results were Luciferase inh inactive, hNpr1 antagonist 6%[70.6 µM], HEK293 tox -8%[172 µM] and NIH3T3 tox 3%[138 µM].

Assay outcomes: PubChem BioAssay, National Center for Advancing Translational Sciences (NCATS)
